Measurements taken from PubChem BioAssay (NCATS).
Results filed as inconclusive are left out. Active and inactive are the calls of the source. Calls come from the whole dose curve; as a rule, active = well fitted curve in the direction sought with a large enough effect; inconclusive = small, poorly fitted or top-dose-only effect, or another doubt; inactive = no such curve, though single readings can be large; an effect the other way counts as inactive or inconclusive.

Columns and labels:
[1] = molecular target: Rap guanine nucleotide exchange factor 3 (Homo sapiens) (UniProt O95398); test: Confirmatory qHTS for antagonist of cAMP-regulated guanine nucleotide exchange factor 3 (EPAC1) (AID 1645880); note: nearly all actives have a fitted effect of over 55% in size; note: potency is the fitted concentration of half-maximal effect
Procedure, shortened: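 Nucleotide exchange uses 100 nM EPAC1, 250 nM RAP1B-BODIPY-GDP and 50 uM GDP, with compounds in a concentration-titration series. After 5 min at room temperature, fluorescence (480 nm ex/540 nm em) is read every 5 min for 30 min. Data are normalized to control ATA and DMSO.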

[2] = molecular target: Rap guanine nucleotide exchange factor 3 (Homo sapiens) (UniProt O95398); test: Confirmatory qHTS for agonist of cAMP-regulated guanine nucleotide exchange factor 3 (EPAC1) (AID 1645881);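 note: EPAC1 catalysed release of BODIPY-GDP from Rap1B seen as fluorescence loss; 100% = effect of cAMP agonist control; nearly all actives have a fitted effect of over 75% in size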
[3] = molecular target: Rap guanine nucleotide exchange factor 4 (Homo sapiens) (UniProt Q8WZA2); test: Confirmatory qHTS for agonist of cAMP-regulated guanine nucleotide exchange factor 4 (EPAC2) (AID 1645884);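 note: nucleotide exchange releases bodipy-GDP from Rap1 and this lowers its fluorescence; % is set by controls: 0 for no effect and ±100 for the full control effect; nearly all actives have a fitted effect of over 65% in size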
[4] = molecular target: Rap guanine nucleotide exchange factor 4 (Homo sapiens) (UniProt Q8WZA2); test: Confirmatory qHTS for antagonist of cAMP-regulated guanine nucleotide exchange factor 4 (EPAC2) (AID 1645885); note: nearly all actives have a fitted effect of over 25% in size; note: potency is the fitted concentration of half-maximal effect; for activity change, negative = inhibition: % is set by controls: 0 for no effect and ±100 for the full control effect
[5] = molecular target: Rap guanine nucleotide exchange factor 3 (Homo sapiens) (UniProt O95398); test: Counterscreen qHTS for antagonist of cAMP-regulated guanine nucleotide exchange factor 3 (EPAC1) (AID 1645888);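 note: fluorescence loss as bound BODIPY-GDP is released from Rap1B; % of control where 0% means no effect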
Procedure, shortened: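 Rap1B–BODIPY-GDP (250 nM) with 50 uM GDP; compounds pin-transferred to 9.74 nM–152 uM final (activator) or from 7.32 nM upwards (inhibitor). Fluorescence Ex/Em 480/540 nm read at 5 and 30 min, then after adding cAMP or buffer, at room temperature.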

Chain of Rap guanine nucleotide exchange factor 4 (Homo sapiens) (Q8WZA2 whole entry, looked up): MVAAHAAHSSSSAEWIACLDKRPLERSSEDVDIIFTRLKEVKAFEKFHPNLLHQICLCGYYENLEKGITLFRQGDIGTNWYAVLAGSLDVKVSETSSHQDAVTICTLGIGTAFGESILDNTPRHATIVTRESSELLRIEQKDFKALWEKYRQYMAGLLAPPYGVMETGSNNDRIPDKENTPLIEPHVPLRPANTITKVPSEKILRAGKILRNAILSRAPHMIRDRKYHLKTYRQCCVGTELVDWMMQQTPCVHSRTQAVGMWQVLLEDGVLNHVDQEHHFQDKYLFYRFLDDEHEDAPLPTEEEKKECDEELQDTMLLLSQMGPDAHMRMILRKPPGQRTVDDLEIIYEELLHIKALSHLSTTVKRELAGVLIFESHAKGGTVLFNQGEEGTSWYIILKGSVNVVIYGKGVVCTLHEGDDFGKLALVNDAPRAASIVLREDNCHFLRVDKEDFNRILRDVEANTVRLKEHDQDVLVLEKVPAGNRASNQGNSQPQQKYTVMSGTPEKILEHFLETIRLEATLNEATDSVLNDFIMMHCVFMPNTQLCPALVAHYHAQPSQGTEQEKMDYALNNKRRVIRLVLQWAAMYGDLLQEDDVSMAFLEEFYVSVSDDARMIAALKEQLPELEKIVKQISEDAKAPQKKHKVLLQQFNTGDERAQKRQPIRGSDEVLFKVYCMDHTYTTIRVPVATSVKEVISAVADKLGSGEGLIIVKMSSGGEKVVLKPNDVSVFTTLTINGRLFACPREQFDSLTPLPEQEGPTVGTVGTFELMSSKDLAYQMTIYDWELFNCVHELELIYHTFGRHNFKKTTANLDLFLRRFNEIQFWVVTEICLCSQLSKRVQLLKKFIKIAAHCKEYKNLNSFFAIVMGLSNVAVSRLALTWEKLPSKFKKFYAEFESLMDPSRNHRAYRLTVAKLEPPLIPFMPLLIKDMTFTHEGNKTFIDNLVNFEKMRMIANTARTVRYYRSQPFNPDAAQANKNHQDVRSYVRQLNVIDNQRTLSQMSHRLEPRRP
Chain of Rap guanine nucleotide exchange factor 3 (Homo sapiens) (O95398 whole entry, looked up): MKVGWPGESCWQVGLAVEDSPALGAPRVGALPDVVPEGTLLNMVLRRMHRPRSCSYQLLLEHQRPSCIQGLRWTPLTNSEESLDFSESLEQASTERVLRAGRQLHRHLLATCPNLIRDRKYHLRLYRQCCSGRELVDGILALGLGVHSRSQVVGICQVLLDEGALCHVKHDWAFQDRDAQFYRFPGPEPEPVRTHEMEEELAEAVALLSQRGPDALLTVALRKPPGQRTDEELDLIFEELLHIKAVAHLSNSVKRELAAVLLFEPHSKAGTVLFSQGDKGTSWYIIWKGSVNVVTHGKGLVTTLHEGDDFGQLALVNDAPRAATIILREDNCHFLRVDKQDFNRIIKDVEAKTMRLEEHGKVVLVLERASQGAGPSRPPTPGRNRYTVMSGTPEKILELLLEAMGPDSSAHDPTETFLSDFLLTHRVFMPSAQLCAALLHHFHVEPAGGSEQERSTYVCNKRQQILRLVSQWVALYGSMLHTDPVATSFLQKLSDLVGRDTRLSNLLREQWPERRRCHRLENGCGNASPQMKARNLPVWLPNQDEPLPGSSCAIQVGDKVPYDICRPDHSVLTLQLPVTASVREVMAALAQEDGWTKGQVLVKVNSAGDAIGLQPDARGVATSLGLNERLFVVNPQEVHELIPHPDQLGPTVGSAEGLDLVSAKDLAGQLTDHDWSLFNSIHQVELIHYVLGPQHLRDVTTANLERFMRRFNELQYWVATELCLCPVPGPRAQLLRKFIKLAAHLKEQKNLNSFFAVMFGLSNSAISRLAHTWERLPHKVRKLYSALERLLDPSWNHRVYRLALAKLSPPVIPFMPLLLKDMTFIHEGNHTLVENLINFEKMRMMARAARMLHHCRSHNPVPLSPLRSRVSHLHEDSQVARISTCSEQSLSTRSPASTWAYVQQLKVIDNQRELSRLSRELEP

Cc1ccc(NC(=O)c2ccc(Cl)cc2Cl)c(C(=O)c2ccccc2)c1
inactive: Potency [1] | Potency [2] | Potency [3] | outcome [4] inactive [at 12.7 µM] | Potency [5]

CC1CCc2[nH]c3ccc(C(=O)N(C)CC(=O)Nc4ccccc4Br)cc3c2C1 (stereo not given)
inactive: Potency [1] | Potency [2] | Potency [3] | Potency [4] | Potency [5]

O=[N+]([O-])c1cc2ccccc2c(O)c1O
active: Potency [1] 31.6 µM
inactive: Potency [2] | activation [3] 8.01% [at 17.1 µM, percent relative to cAMP agonist control] | Potency [4] | activity change, negative = inhibition [5] 9.83% [at 30.8 µM]

CCCCCn1c(C)c2c(OCC)cccc(=O)c2c1C
inactive: Potency [1] | Potency [2] | activation [3] 7.02% [at 17.1 µM, percent relative to cAMP agonist control] | Potency [4] | activity change, negative = inhibition [5] 23.1% [at 30.8 µM]

COc1ccc(C(=O)c2c(-c3ccc(OC)cc3)oc3ccccc23)cc1
active: Potency [4] 15.1 µM
inactive: Potency [1] | Potency [2] | Potency [3] | Potency [5]

COc1ccccc1NC(=O)c1sc2nc(C)c(C(=O)Nc3ccc(C)cc3C)c(-c3ccco3)c2c1N
inactive: Potency [1] | Potency [2] | Potency [3] | outcome [4] inactive [at 12.7 µM] | Potency [5]

Cc1ccc(CNC(=O)COc2ccccc2-c2ccccc2)cc1
inactive: Potency [1] | Potency [2] | activation [3] 2.73% [at 17.1 µM, percent relative to cAMP agonist control] | Potency [4] | activity change, negative = inhibition [5] 0.587% [at 30.8 µM]

COc1ccc(Br)cc1CN(C)C(=O)c1ccccc1OCc1c(C)noc1C
inactive: Potency [1] | Potency [2] | Potency [3] | Potency [4] | Potency [5]

CC(=O)Nc1ccc(S(=O)(=O)NCCC(=O)Nc2cc(C)ccn2)cc1
inactive: Potency [1] | Potency [2] | Potency [3] | Potency [4] | Potency [5]

O=C(N/N=C/c1ccc(F)cc1)c1cc(-c2ccco2)nc2ccccc12
inactive: Potency [2] | Potency [3] | Potency [4] | Potency [5]
active: Potency [1] 16.9 µM

COc1cccc(NC(=O)c2csc3c2CCCC3)c1
inactive: Potency [1] | Potency [2] | activation [3] 8.66% [at 17.1 µM, percent relative to cAMP agonist control] | Potency [4] | activity change, negative = inhibition [5] -28.5% [at 30.8 µM]

CCSc1nnc(NC(=O)C2CCN(S(=O)(=O)c3ccccc3C(F)(F)F)CC2)s1
inactive: Potency [1] | Potency [2] | Potency [3] | Potency [4] | Potency [5]

C/C(=N\NC(=O)c1cc2ccccc2cc1O)c1cc2ccccc2o1
active: Potency [1] 37.9 µM
inactive: Potency [2] | Potency [3] | Potency [4] | Potency [5]

C[C@H](c1ccccc1)N1C[C@@H](COCc2ccccc2)Oc2cc(N3CC[C@@H](O)C3)ccc2S1(=O)=O
inactive: Potency [1] | Potency [2] | Potency [3] | Potency [4] | Potency [5]

O=c1oc(-c2ccccc2NS(=O)(=O)c2ccccc2)nc2ccccc12
inactive: Potency [1] | Potency [2] | activation [3] 2.35% [at 17.1 µM, percent relative to cAMP agonist control] | Potency [4] | activity change, negative = inhibition [5] 2.74% [at 30.8 µM]

NS(=O)(=O)c1ccc(NC2=CC(=O)C(=O)c3ccccc32)cc1
active: Potency [1] 26.9 µM | Potency [4] 84.9 µM
inactive: Potency [2] | Potency [3] | Potency [5]

CC(=O)N1N=C(N)SC1c1ccc(Cl)c(Cl)c1 (stereo not given)
inactive: Potency [1] | Potency [2] | activation [3] -0.153% [at 17.1 µM, percent relative to cAMP agonist control] | Potency [4] | activity change, negative = inhibition [5] -0.904% [at 30.8 µM]

CN1OC[C@@H]2CN(C(=O)CCc3ccccc3)[C@H](c3cccc(-c4ccc(C#N)cc4)c3)C[C@@H]21
inactive: Potency [1] | Potency [2] | Potency [3] | Potency [4] | Potency [5]

O=C1Nc2ccccc2SC1c1ccccc1 (stereo not given)
inactive: Potency [1] | Potency [2] | activation [3] 3.23% [at 17.1 µM, percent relative to cAMP agonist control] | Potency [4] | activity change, negative = inhibition [5] -15.7% [at 30.8 µM]

COc1ccc(NC(=O)C2=NN(c3ccccc3)C(=O)CC2)cn1
inactive: Potency [1] | Potency [2] | Potency [3] | Potency [4] | Potency [5]

Nc1nc2c(ncn2[C@@H]2O[C@H](CNCc3ccccc3)[C@@H](O)[C@H]2O)c(=O)[nH]1
inactive: Potency [1] | Potency [2] | Potency [3] | Potency [4] | Potency [5]

Cn1cc(CNCc2cn(C)nc2-c2ccc(C3CCCCC3)cc2)cn1
inactive: Potency [1] | Potency [2] | Potency [3] | Potency [4] | Potency [5]

O=c1c(Cl)c(Cl)cnn1Cc1nnc(-c2ccccc2Br)o1
inactive: Potency [2] | Potency [3] | Potency [4] | Potency [5]
active: Potency [1] 42.6 µM

COc1ccc(/C=N/Nc2ccc(C(=O)O)cc2)cc1Br
inactive: Potency [1] | Potency [2] | Potency [3] | Potency [4] | Potency [5]

COc1ccc(OC)c(-c2nc3c(C#N)c[nH]n3c2NC2CCCCC2)c1
inactive: Potency [1] | Potency [2] | Potency [3] | outcome [4] inactive [at 12.7 µM] | Potency [5]

Cc1ccnc(NS(=O)(=O)c2ccc(NC(=O)Cc3c(F)cccc3Cl)cc2)n1
inactive: Potency [1] | Potency [2] | Potency [3] | Potency [4] | Potency [5]
